# Screening data deposited in PubChem BioAssay by several laboratories.
# Compounds with a hit are over-represented: about 6.6% of the library has one in this group of screens.
# NR3A LBD binder = NR3A (human) ligand-binding domain modulation; NR3A LBD differential scanning fluorimetry, Tm shift; 0% = protein alone, 100% = glycine-bound protein; Tm shift relative to glycine control, % at 25 µM; actives 2.5% (n = 340,000); AID 1259313;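 active = melting temperature shift of at least 10% of the positive control shift, at one fixed dose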
# Beta cell apopt = blocks beta cell apoptosis; INS-1E cytokine-induced death, ATP luminescence, 48 h; percent of positive-control rescue, neutral wells zero; actives 0.8% (n = 300,000); protection from apoptosis, % (concentration not given with the values);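 active = Every replicate reaches about 75%, or at least half do and their mean reaches it too, limit read from the data; inconclusive = At least half of replicates reach the limit but their mean does not; inactive = Under half of replicates reach the limit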;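 note: 0% = cytokine-treated negative control wells and 100% = positive control rescue; higher means more ATP so stronger rescue from cytokine killing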
# CSC inhib = blocks cancer stem cells. cancer stem cell-like cells viability, luminescence. inhibition, % at 7.5 µM. actives 1.1% (n = 300,000); in the data active = inhibition above about 75%; inconclusive = no clear call, values can overlap the other calls; tested in HMLE shEcad cells
# MPTP inh = blocks calcium-induced mitochondrial swelling; inhibition, % at 10 µM; isolated mouse mitochondria, Ca2+ swelling absorbance, 30 min; actives 1.4% (n = 360,000); AID 602449;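 active = inhibition of 50% or more, scaled per plate between neutral and stimulator controls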;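 note: 0% = DMSO wells given calcium and 100% = 1 mM EGTA wells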
# Mdm2-MdmX inh = inhibitors of human Mdm2/MdmX interaction; O15151+Q00987; SaOS-2 split-luciferase Mdm2/MdmX complementation, luminescence; inhibition, % at 8 µM; actives 3% (n = 330,000); AID 485346;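 active = inhibition of at least 50% at 8 µM in the primary screen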
# Gli-Sufu antag = antagonists of Gli-Sufu signaling | Sufu-KO-LIGHT fibroblasts, Gli luciferase reporter luminescence | inhibition, % at 5 µM | actives 0.74% (n = 340,000) | AID 588413;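 active = inhibition above about 55%, limit read from the data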;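 note: 0% = DMSO-treated cells and 100% = wells with medium but no cells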
# Starred values were filed as active, the others as inactive; ? = inconclusive; · = no result shown.
SMILES,NR3A LBD binder,Beta cell apopt,CSC inhib,MPTP inh,Mdm2-MdmX inh,Gli-Sufu antag
O=C(Nc1ccc2oc(-c3ccncc3)nc2c1)c1cccs1,33*,6,-6,1,-9,-7
Cc1cccc(COC[C@H](Cc2ccccc2)N2CCN(C(=O)c3ccc(C(F)(F)F)cc3)CCC2=O)c1,·,·,·,-2,·,·
O=C(NC(=S)Nc1cc(Cl)ccc1O)c1cccc(Br)c1,18*,3,27,0,43,7
Cc1ccccc1CSCC(=O)NCCSc1ccccn1,1,-2,-11,2,27,-6
CCCCOc1ccc(N=Cc2ccc[nH]2)cc1,-429,2,-10,0,15,-8
COc1cc(OC)cc(C(=O)Nc2ccc(-n3cnnn3)c(C)c2)c1,-1,11,3,17,-15,-28
Cn1cnc([N+](=O)[O-])c1Sc1ncnc2nc[nH]c12,-1,3,85*,0,20,-3
O=C(C[C@@H]1C/C=C/CC[C@@H](Cc2ccc(F)cc2)C(=O)O[C@@H](c2ccccc2)CNC1=O)NCCO,4,-4,-10,-3,42,3
Nc1ccc(S(=O)(=O)NC2(C(F)(F)F)NC(=O)N(c3ccc(F)cc3)C2=O)cc1 (stereo unspecified),-3,-6,·,-1,9,-5
CN(CC(=O)Nc1ccccc1Oc1ccccc1)Cc1ccccc1F,0,-7,91*,3,8,15
Cc1ccc2cc(/C=N/Nc3nc4ccccc4[nH]3)c(Cl)nc2c1,12*,·,·,11,·,-64
CCC(CC)c1nnc(NC(=O)c2c(C)nn(Cc3ccccc3Cl)c2C)s1,16*,-14,-3,-3,32,2
O=C(c1ccc(CSc2nc3ccncc3[nH]2)cc1)N1CCCCCC1,1,10,15,15,-6,-43
Cc1c(C(=O)Nc2ccccc2F)sc2ncn(CC(=O)N3CCCCC3)c(=O)c12,4,-1,-1,0,14,-40
C=CCOc1c(/C=N\NC(N)=O)cccc1OC,2,-3,0,1,12,2
Cc1ccc2nc(NC(=O)c3ccc(Br)o3)sc2c1,18*,10,1,2,-183,-76
O=C(O)CCn1nc(-c2ccc(F)cc2)cc(Cc2ccccc2)c1=O,-2,-3,11,0,4,1
O=C(O)/C=C/C(=O)N(Cc1ccc2c(c1)OCO2)C1CC(=O)N(CCc2ccccc2)C1=O (stereo unspecified),2,-5,8,0,-17,-1
CCC(c1nnnn1CCOC)N1CCN(Cc2ccccc2OC)CC1 (stereo unspecified),15*,0,2,-4,3,-25
O=C(CN1CCCCC1)Nc1ccc(S(=O)(=O)N2CCCCCC2)cc1,11*,7,56,-1,-9,6
COc1cc(-c2cc(=O)c3c(O)cc(O)cc3o2)ccc1O,-1,-10,-10,1,34,-2
COc1ccc(Oc2ccc(N/C=C3/CCCC3=O)cc2)cc1,17*,5,-15,2,2,-12
COC(CNC(=O)c1ccc2nc(-c3cccs3)c(-c3cccs3)nc2c1)OC,16*,-2,·,0,33,8
CCOC(=O)[C@H]1[C@H]2COc3ccc(C)cc3[C@@H]2N2C(=O)c3ccc(Cl)cc3NC(=O)[C@@]12C,1,-1,15,-2,25,26
O=C(CNC1CCCCC1)Nc1ccc(Cl)cc1,0,·,-6,2,-4,-7
SMILES,NR3A LBD binder,Beta cell apopt,CSC inhib,MPTP inh,Mdm2-MdmX inh,Gli-Sufu antag
CC(=O)c1ccc(N2CCN(C(=O)COc3ccccc3F)CC2)c(F)c1,10*,-4,-15,0,-18,0
CN1CCN(S(=O)(=O)c2cccc(C(=O)Nc3cc(C(F)(F)F)ccc3N3CCCCC3)c2)CC1,-12,18,87*,2,25,12
CCc1ccccc1N(CC(=O)NC1CCCC1)C(=O)CNC(=O)c1cccs1,0,-1,1,-3,-6,-24
Cc1nc2ccc(NC(=O)c3sccc3C)cc2s1,32*,-5,-29,-2,-137,-1
O=C1Nc2c(Cl)cc(Cl)cc2C1=O,-12,·,·,-1,·,-2
O=S(=O)(Nc1ccc(O)c(Sc2nc3ccccc3s2)c1)c1ccc(Cl)cc1,16*,1,58,30,32,4
Cn1c(=O)[nH]c(=O)c2c1nc(Br)n2Cc1cccc(Br)c1,0,34,30,5,18,0
COCCNC(=O)/C(C#N)=C/c1c(N2CC(C)OC(C)C2)nc2ccccn2c1=O (stereo unspecified),-5,-4,-5,1,-19,4
CCN1CCCC1CNC(=O)C(=O)NC(C)c1ccccc1 (stereo unspecified),1,-4,17,-3,-9,-4
CCOC(=O)c1ccc(NC(=S)N2CCCC(C(=O)N3CCCC3)C2)cc1 (stereo unspecified),11*,-4,-10,0,25,-11
C#C[C@]1(O)CC[C@H]2[C@@H]3CCc4cc(OC5CCCC5)ccc4[C@H]3CC[C@@]21C,1,4,98*,3,38,3
CC(OC(=O)[C@H](C)N=C1NS(=O)(=O)c2ccccc21)C(=O)Nc1ccc(F)c(F)c1F (stereo partly specified),·,·,·,0,·,·
ClC(Cl)(Cl)C1=NCc2nnn(Cc3ccccc3)c2N1,·,·,·,1,·,·
CCN(CC)c1ccc(NS(=O)(=O)c2ccc(-c3ccc(=O)[nH]n3)o2)c(C)c1,4,-2,-1,2,24,10
CCC(C)NC(=O)C1CC(=O)N(CCc2ccc(F)cc2)C1 (stereo unspecified),2,-5,-3,0,18,-18
CC1CCc2sc(NC(=S)NC(=O)c3ccccc3)c(C#N)c2C1 (stereo unspecified),22*,-3,-2,18,-11,-22
CCn1c(=O)n(CC(=O)NC2CCCC(C)C2C)c(=O)c2ccccc21 (stereo unspecified),11*,-4,-14,-3,-3,6
N#CCC(CNc1ncc(C(F)(F)F)cc1Cl)OC(=O)c1ccc(Cl)cc1 (stereo unspecified),11*,·,·,1,-1,9
CCN(c1ccccc1)S(=O)(=O)c1ccc(Cl)c(C(=O)N(CC2CCCO2)C2CCS(=O)(=O)C2)c1 (stereo unspecified),-1,-2,1,-1,16,-5
Cc1ccc2nc(SCc3ccc([N+](=O)[O-])cc3)nc(C)c2c1,13*,4,15,1,3,2
Cn1c(=O)c(NCCc2ccccc2)c2c3c(cccc31)C(=O)c1ccccc1-2,43*,-5,11,1,23,-2
Cc1ccc(C)c(S(=O)(=O)N2CCN(C(=O)Cn3[nH]c(=O)c4ccccc4c3=O)CC2)c1,-3,-2,-3,0,27,1
CCOC(=O)c1cccc(P(C)(C)=O)c1,22*,0,·,0,24,-5
